Screening results: PubChem, The Scripps Research Institute Molecular Screening Center
NR5A2 inv ag: NR5A2 inverse agonism in reporter assay | O00482 | 0.13% of 360,000 active | HEK293T StAR-luciferase reporter, LRH-1 transfected, 24 h | inhibition, % at 3.6 µM;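 active means inhibition above the mean inhibition of all tested compounds plus 3 SD, cut at about 73% in these data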
SRC1 inh: inhibits human SRC1 coactivator; Q15788; HEK293 GAL4-SRC1 luciferase reporter, luminescence; inhibition, % at 3.6 µM; 0.12% of 360,000 active;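 active means inhibition above the campaign mean plus 3 SD, with each screening campaign given its own cutoff, cut at about 60% in these data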
NR2F2 inh: inhibitors of human COUP-TFII (NR2F2). P24468. HEK293T NGFI-A luciferase reporter, luminescence. inhibition, % at 8.6 µM. 0.7% of 370,000 active. AID 686940;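 active means inhibition above a per-plate cutoff, mean inhibition of test wells between control levels plus 3 SD, cut at about 38% in these data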;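 further: cells cotransfected with COUP-TFII expression vector driving the NGFI-A reporter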
Target sequence (P24468 whole entry, looked up): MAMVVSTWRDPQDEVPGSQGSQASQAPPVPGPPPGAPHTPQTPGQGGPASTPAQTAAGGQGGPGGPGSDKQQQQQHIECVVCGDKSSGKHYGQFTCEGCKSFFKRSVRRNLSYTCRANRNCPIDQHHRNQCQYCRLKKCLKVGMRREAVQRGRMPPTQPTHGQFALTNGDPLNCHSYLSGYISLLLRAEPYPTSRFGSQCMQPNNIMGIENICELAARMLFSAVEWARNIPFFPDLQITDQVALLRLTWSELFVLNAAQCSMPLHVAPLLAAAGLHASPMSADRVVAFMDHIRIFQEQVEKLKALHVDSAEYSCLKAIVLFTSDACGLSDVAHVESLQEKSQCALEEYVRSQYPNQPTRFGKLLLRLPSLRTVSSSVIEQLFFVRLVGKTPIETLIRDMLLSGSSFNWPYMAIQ
GalR3 antag: human GalR3 antagonism; O60755; HEK293 GalR3-CNG cAMP membrane potential fluorescence; galR3 body fused to GalR1 C-terminus; inhibition, % at 3 µM; 0.44% of 360,000 active;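 active means inhibition above the screen-wide average plus 3 SD, cut at about 13% in these data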;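 further: forskolin and galanin both at EC90 stimulate the cells; cAMP rise reported by CNG channel membrane potential dye signal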
NCOA2 inhibitor: inhibits human steroid receptor coactivator 2 | Q15596 | HEK293 GAL4-SRC2 luciferase reporter, luminescence | inhibition, % at 9 µM | 0.17% of 370,000 active | AID 651957;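 active means inhibition above the mean inhibition of all tested compounds plus 3 SD, set per campaign, cut at about 52% in these data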
NCOA3 inh: human NCOA3 inhibition; inhibition, % at 3.6 µM; 0.17% of 360,000 active; HEK293 GAL4-SRC3 luciferase reporter, luminescence;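 active means inhibition above a per-campaign cutoff, the mean of all compounds plus 3 SD, cut at about 60% in these data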;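 further: higher means less SRC3-driven luciferase light from the GAL4 reporter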
A number is an active result; i = inactive; nt = no result shown. Only some compounds are listed: those with a hit (about 1.1% of all), similar ones and a draw of the others.

SMILES | NR5A2 inv ag | SRC1 inh | NR2F2 inh | GalR3 antag | NCOA2 inhibitor | NCOA3 inh
CCOC(=O)[C@]12Cc3cc(Cl)ccc3[C@H]1N(C1CCCCC1)C(=O)c1ccccc12 | 85 | nt | nt | nt | nt | nt
CCOC(=O)[C@]12Cc3cc(OC)ccc3[C@H]1N(C1CCCCC1)C(=O)c1ccccc12 | i | nt | i | i | i | nt
COc1ccc2c(c1)/C(=C/c1cnc[nH]1)C(=O)N2 | 82 | i | i | i | i | i
CN1CN(c2ccccc2)C2(CCN(CCCSc3ccccc3NC(=O)/C=C/c3ccccc3)CC2)C1=O | i | i | 39 | i | i | i
Cc1ccc(-c2cc(-c3ccc(C)cc3)[n+](-c3ccccc3)c(-c3ccc(C)cc3)c2)cc1 | 93 | 65 | nt | nt | nt | 79
Cc1c2ccncc2c(C)c2c1[nH]c1ccccc12 | i | 64 | nt | nt | nt | i
CCC(=O)[C@@H](C)[C@@H](O)[C@H](C)C[C@@H](C)C1OC(=O)C[C@@]2(O)CC=C(C)C(O2)C(C)=CCCC[C@H](O[C@H]2C[C@@H](OC(N)=O)[C@H](O)[C@@H](C)O2)C=C[C@H](C)C[C@H]1C (some centres not stated) | 85 | nt | nt | nt | nt | nt
CCOC(=O)C(NC(C)=O)C(OC(C)=O)c1cccc(N(CCCl)CCCl)c1 (configuration not stated) | i | i | i | 13 | i | i
O=C1NCN(c2ccccc2)C12CCN(C(c1ccccc1OC(F)(F)F)c1nnnn1Cc1ccccc1)CC2 (configuration not stated) | i | i | i | i | i | i
COC(=O)NC(=S)Nc1ccccc1NC(=S)NC(=O)OC | i | i | i | nt | i | i
CN1C(=O)C(C)(C2=CCCCC2)C(=O)NC1=S (configuration not stated) | i | i | i | i | i | i
CCOC(=O)[C@]12Cc3cc(Cl)ccc3[C@H]1N(CC(=O)OC)C(=O)c1ccccc12 | i | nt | nt | nt | nt | nt
O=S(=O)(c1ccc2ccccc2c1)N1Cc2cc(Br)ccc2-n2nncc2C1 | nt | nt | i | i | i | nt
Cc1ccccc1N1CCN(Cc2ccc3c(c2)OCO3)CC1 | i | i | i | i | i | i
Cn1ncnc2c(=O)n(C)c(=O)nc1-2 | 100 | 88 | nt | nt | nt | 91
CC(C)(O)/C=C/C(=O)[C@](C)(O)C1[C@H](O)C[C@@]2(C)C3CC=C4C(C[C@H](O)[C@@H](O)C4(C)C)[C@]3(C)C(=O)C[C@]12C (some centres not stated) | i | i | nt | nt | nt | i
CC12CCC(O)CC1CCC1C2CCC2(C)C(C(=O)CO)CCC12 (configuration not stated) | i | i | i | i | i | i
O=C1N[C@H](Cc2ccccc2)C(=O)N2[C@@H]3[C@H](C[C@@H]12)c1ccccc1N3OOSc1ccccc1 | i | i | i | i | i | i
CC(=O)OCC12CC(OC(=O)CC(C)C)C(C)=CC1OC1C(O)C(OC(C)=O)C2(C)C12CO2 (configuration not stated) | 98 | 95 | 92 | i | 77 | 95
Cc1ccc2nc(-c3ccc(CN4CCC(n5c(=O)[nH]c6cc(Cl)ccc65)CC4)cc3)c(-c3ccccc3)nc2c1 | nt | nt | i | i | i | nt
c1ccc2c(c1)[nH]c1cnccc12 | i | i | i | i | i | i
COC(=O)[C@]12OC[C@]34C([C@@H](O)[C@@H]1O)[C@]1(C)CC(=O)C(O)=C(C)[C@@H]1C[C@H]3OC(=O)[C@H](O)[C@@H]24 (some centres not stated) | 99 | 81 | 76 | i | 61 | 69
CC(C)(O)C1C2OC(=O)C1C1(O)CC3OC34C(=O)OC2C14C (configuration not stated) | i | i | i | i | i | i
CC(=O)NC(Cc1ccc(N(CCCl)CCCl)cc1)C(=O)O (configuration not stated) | i | i | i | i | i | i
COC(=O)C[C@]1(C(=O)OC)CN(C#N)N(c2ccc(Cl)cc2)C12c1ccccc1-c1ccccc12 | i | i | 102 | i | 91 | 67
C[C@H]1O[C@@H](OC2CC[C@]3(C=O)[C@H]4CC[C@]5(C)[C@@H](C6=CC(=O)OC6)CC[C@]5(O)[C@@H]4CC[C@]3(O)C2)CC2OC(C)(C)OC21 (some centres not stated) | 99 | 81 | 75 | 34 | 60 | 86
